Test results reported in the supplement of paper PMC10338343.
± gives the standard deviation.

Test system: EfPiwi piRISC loaded with L1MC piRNA (26 nt)
Experiment: pre-steady-state target cleavage rate (min^-1); auxiliary factor: 500 nM Ephydatia muelleri Gtsf1; guide: L1MC piRNA 5'p-UAACUAAAUACUAUGCAAGCUGUAGG; MIWI and MILI are mouse PIWI proteins and EfPiwi is from a freshwater sponge; tags in brackets are library labels; higher = faster piRNA-guided slicing of the target
Outline: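 Cleave-'n-Seq used a transcribed, DNA-blocked target RNA library at 0.1 nM and active affinity-purified piRISC with one synthetic guide at 1 nM, with or without 500 nM GTSF1 partner protein, in HEPES–potassium acetate buffer at 33 °C for 0–8 or 0–960 min. Uncleaved targets were sequenced and normalised to depth and to weakly complementary targets, and three trials were pooled with k3 capped at 0.0001 min^-1. The pre-steady-state cleavage rate was estimated by a burst-and-steady-state fit.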

Row | Sequence | pre-steady-state target cleavage rate
1 | UCCUGGAUGAGCUUGCAUAGUAUUAAGUUA | 0.00469 ± 0.0021
2 | UCCUGGAUGAGCUUGCAUAGUUUUUAGUUA | 0.00485 ± 0.002
3 | UCCUGCUACAGUCUUGCAUAGUAUUUAGUUA | 0.00684 ± 0.0025
4 | UCCUGGUACAGGCUUGCAUAGUAUUUAGUUA | 0.00759 ± 0.0028
5 | UCCUCCUACUGCUUGGAUAGUAUUUAGUUA | 0.064 ± 0.012
6 | UCCUGGAUCAGUCUUGCAUAGUAUUUAGUUA | 0.0152 ± 0.0042
7 | UCCUGGAACACGAUGCAUAGUAUUUAGUUA | 0.00377 ± 0.0016
8 | UCCUGGAUCAGCAUGCAUAGUAUUUAGUAA | 0.00497 ± 0.0029
9 | UCCUGGAACAGCUACCAUAGUAUUUAGUUA | 0.00309 ± 0.0026
10 | UCCUCCUACAGCUUGGAUAGUUUUUAGUUA | 0.0265 ± 0.007
11 | UCCUCCUACAGGUUGCAUUGUAUUUAGUUA | 0.0124 ± 0.0028
12 | UCCUGGAACAGCUUGCAUGGUAUUUAGUUA | 0.0141 ± 0.0045
13 | UCCUGGUACAGCUUGCAUAAUAUUUAGUUA | 0.00307 ± 0.0027
14 | UCCUGGAUGUGCUUGCAUAGUGUUUAGUUA | 0.0123 ± 0.0051
15 | UCCUGGAACUGCUUGCAUAGUAUUUAGUAA | 0.00308 ± 0.0023
16 | UCCUACUACAGCUUGCAUAGUAUUUAGUUA | 0.0579 ± 0.018
17 | UCCUGCUACACCUUGCAUAGUAUUUAGUUA | 0.0124 ± 0.0048
18 | UCCUGGAUCAGCUUGCAUCGUAUUUAGUUA | 0.00918 ± 0.0028
19 | UCCUGCUACAGCUGCAUAGUAUUUAGUUA | 0.0102 ± 0.0026
20 | UCCUGGUACAGCUUGCAUAGUAUUUUGUUA | 0.00618 ± 0.003

Row | Sequence | pre-steady-state target cleavage rate
21 | UCCUGCUUCAGCUUGCAUAGUAUUAAGUUA | 0.00492 ± 0.0016
22 | UCCUCCUAGAGCUUGCAUUGUAUUUAGUUA | 0.018 ± 0.0048
23 | UCCUCCUACAGCUUGCAUGGUAUUUAGUUA | 0.0681 ± 0.02
24 | UCCUCCUACAGCUUGCAAGUAUUUAGUUA | 0.00641 ± 0.0026
25 | UCCUGCUACAGCUUGCAUAGUAUUUAGUCUA | 0.00636 ± 0.0024
26 | UCCUGCUACAGCAUGCAUAGUAUUUAGUUA | 0.0124 ± 0.0037
27 | UCCUGGAUCAGCUAGCAUAGUAUUAAGUUA | 0.00318 ± 0.002
28 | UCCUGGAACAGCAUGCAUAGUUUUUAGUUA | 0.00387 ± 0.0016
29 | UCCUCCAUCAGCUUGCAUAGUAUUUAGUAA | 0.00678 ± 0.003
30 | UCCUGGAUCAGCUUGCAUAGUAUUUCGUUA | 0.00263 ± 0.002
31 | UCCUGGUUCAGCUUGCAUAGUUUUUAGUUA | 0.00498 ± 0.0023
32 | UCCUGCUACGCUUGCAUAGUAUUUAGUUA | 0.0122 ± 0.0033
33 | UCCUGGAUGACCUUGCAUAGUAUUUAGUUA | 0.0113 ± 0.0049
34 | UCCUGGUUCAGCAUGCAUAGUAUUUAGUUA | 0.0347 ± 0.0092
35 | UCCUCCUAGAGCUUGGAUAGUAUUUAGUUA | 0.0312 ± 0.0067
36 | UCCUGCUUCAGCUUGGAUAGUAUUUAGUUA | 0.0331 ± 0.007
37 | UCCUGGAACAGGUUGCAUAGUAUUUAGUAA | 0.00828 ± 0.0031
38 | UCCUCCUACACCUUGGAUAGUAUUUAGUUA | 0.00658 ± 0.0029
39 | UCCUGCUACAGCUUUGCAUAGUAUUUAGUUA | 0.0161 ± 0.0053
40 | UCCUGGAACACGUUGCAUAGUAUUUAGUUA | 0.0172 ± 0.0053
